The record followed here is PubChem BioAssay (NCI).

Each structure is given as a SMILES string. The panel holds about 83,000 compounds, 20% with a hit somewhere; the sample as a whole holds those more often.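 For each line, cells grew in 96-well plates with the test compound present at a single concentration for 48 hours.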 The source made the active and inactive calls.

This experiment deals with IGROV1 ovarian. As to the kind of experiment: NCI-60 one-dose screen, 48 h (100 = growth as untreated, 0 = no growth, -100 = all killed). The conditions noted are these: 10 µM unless noted. Here is the method: Growth inhibition of the IGROV1 human tumor cell line is measured as a screen for anti-cancer activity. Cells are grown in 96 well plates and exposed to the test compound for 48 hours. Compounds are tested at a single concentration, which is 10^-5 M for most compounds. The reported endpoint is percent growth (GI% or GIPRCNT), where numbers from 0 - 100% represent growth inhibition, and numbers from -100% - 0 represent cell death. For example, a value of 40 represents 60% growth inhibition. A value of 0 means no net growth occurred over the course of the experiment. A value of -40 indicates 40% of cells at the beginning of the experiment died by the end of the experiment. A value of -100 means all cells are dead at the end of the experiment.
NCI-60 Human Tumor Cell Lines Screen was performed using the standard one-dose NCI protocol, which is described in more detail at https://dtp.cancer.gov/discovery_development/nci-60/default.htm.
Compounds with GIPRCNT values below 10 were considered active. Activity score was based on GIPRCNT using the following formula: […]
Score is 0 for GIPRCNT values of 100 or above, 50 for GIPRCNT values of 0, and 100 for GIPRCNT values of -100.
As for `O=C(NCCN1CC1)C(=O)NCCN1CC1`, the growth was 78.5% (inactive).

Take `O=C(CC1(O)C(=O)Nc2ccccc21)c1ccc(C(=O)NCC2CCC3(CC2)OOC2(CCCCC2)OO3)cc1` (stereo not given): the growth is 41% (inactive).

For `O[C@H](CN1CC1)[C@@H](O)CN1CC1`, the growth is 93.9% (inactive).

Take `COc1ccc2c(c1)c(-c1nc(-c3cn(C)c4ncccc34)cs1)cn2CCN1CCOCC1`: the growth is 28.7% (inactive).

Consider `Oc1c(CCl)cc(Cl)cc1CCl`, for which the growth is 115% (inactive).

Consider `CCNc1nc(Cl)nc(NCC)n1`, for which the growth is 29.4% (inactive).

Take `COC(=O)[C@H](Cc1ccccc1)NC(=O)c1csc([C@@H](C[C@H](C(C)C)N(C)C(=O)[C@@H](NC(=O)[C@H]2CCCN2C)C2CC2)OC(C)=O)n1`: the growth is 39.1% (inactive).

Turning to `C[C@]12CC[C@H]3[C@@H](CC4SC(N)=NC45C/C(=N/NC(N)=O)CC[C@]35C)[C@@H]1CCC2=O` (stereo not given in full), the growth is 2.9% (active).

In the case of `O=C1CC2(CC3(Cl)C(Cl)=C(Cl)C2(Cl)C3(Cl)Cl)C(=O)O1` (stereo not given), the growth is 105% (inactive).

For `Clc1cccc(NCOOC2(OOCNc3cccc(Cl)c3)CCCCC2)c1`, the growth is -33.2% (active).

On to `CCCCCCCC(=O)OCC(=O)[C@]1(O)Cc2c(O)c3c(c(O)c2[C@@H](OC2CC(N)C(O)C(C)O2)C1)C(=O)c1c(OC)cccc1C3=O` (stereo not given in full), for which the growth is -66.8% (active).

For the compound `O=C(c1cccc(O)c1O)c1cn(Cc2ccc(F)cc2)c2cccc(O)c12`, the growth was -42.8% (active).

In the case of `O=NN1CCCc2cccc(O)c21`, the growth was 44.4% (inactive).

In the case of `Nc1nnnc2nc[nH]c12`, the growth is 8.3% (active).

With `CN[C@@]1(c2ccccc2Cl)CCCC[C@@H]1NCC1CCCO1` (stereo not given in full), the growth was 102% (inactive).

Consider `COC(=O)[C@@]1(C)CC[C@]2(C)CC[C@]3(C)C4=CC=C5C(=CC(=O)C(O)=C5C)[C@]4(C)CC[C@@]3(C)[C@@H]2C1`, for which the growth was -77.4% (active).

Turning to `Cc1ccc(N2COOC3(OOC2)C2CC4CC(C2)CC3C4)cc1`, the growth was 45.2% (inactive).

Turning to `O=C1N[C@@H]2[C@@H](O)[C@@H](O)[C@H](O)C[C@H]2c2cc3c(c(O)c21)OCO3`, the growth was -7.85% (active).

Consider `c1cnc2[nH]cc(-c3csc(-c4cn(CCCCN5CCCCC5)c5ccccc45)n3)c2c1`, for which the growth is 44.9% (inactive).

Regarding `COc1cc([C@@H]2c3cc4c(cc3[C@H](OC(C)=O)[C@H]3COC(=O)[C@@H]23)OCO4)cc(OC)c1OC`, the growth was 16.8% (inactive).

In the case of `Oc1ccc2c3c1OC1[C@@H](O)CC[C@@]4(O)[C@@H](C2)N(CC2CCC2)CC[C@]314` (stereo not given in full), the growth was 103% (inactive).

Turning to `COc1ccc([As]=[As]c2ccc(OC)c(NCS(=O)(=O)O)c2)cc1NCS(=O)(=O)O` (stereo not given), the growth was 5.53% (active).

On to `CC1=C(CNO)C2=C(C)C3(CC3)[C@@](C)(O)C(=O)C2=C1`, for which the growth was -8.2% (active).

Consider `COc1cc2c(=O)n(C3CCCCCCC3)c3c4cc[nH]c4ncc3c2cc1OC`, for which the growth is 48.4% (inactive).

Regarding `COc1cc(C=Nc2cccc(C(=O)O)c2)ccc1N(CCCl)CCCl`, the growth was 97% (inactive).

As for `C=CCCCN=C=S`, the growth was 72% (inactive).

In the case of `CC[C@@H]1[C@@H](C)O[C@@](O)([C@@H](C)[C@H](O)[C@H](C)[C@H]2OC(=O)/C=C/C=C/[C@H](C)[C@@H]([C@@H](C)[C@@H](O)[C@H](C)[C@@]3(O)C[C@@H](O[C@H]4C[C@@H](O)[C@H](O)C(C)O4)[C@H](CC)[C@@H](C)O3)OC(=O)/C=C/C=C/[C@@H]2C)C[C@H]1O[C@@H]1C[C@@H](O)[C@H](O)C(C)O1` (stereo not given in full), the growth was -71.4% (active).

On to `CC(=O)O[C@H]1C(=O)[C@@]2(C)[C@H]([C@H](OC(=O)c3ccccc3)[C@]3(O)C[C@H](OC(=O)[C@H](OC(=O)OC[C@H]4COC(C)(C)O4)[C@@H](NC(=O)c4ccccc4)c4ccccc4)C(C)=C1C3(C)C)[C@]1(OC(C)=O)CO[C@@H]1C[C@@H]2O`, for which the growth is 18.8% (inactive).

As to `O=C(Nc1ccc([N+](=O)[O-])cc1)C(Cl)(Cl)Cl`, the growth was 93.5% (inactive).

Turning to `ClCCN(CCCl)c1ccc(/C=N/Nc2ncnc3nc[nH]c23)cc1`, the growth was 28.3% (inactive).

For the compound `COC(=O)[C@@H](C)C[C@H](Cc1ccccc1)NC(=O)c1nc([C@@H](C[C@H](C(C)C)N(C)C(=O)[C@@H](NC(=O)[C@H]2C[C@H](O)CCN2C)C(C)C)OC(C)=O)sc1C(C)C`, the growth is 10.2% (inactive).

Turning to `CC[C@H](C)[C@@H]1OC(=O)C(C)(C)[C@H](O)[C@H](Cc2ccccc2)OC(=O)[C@H](C(C)C)OC(=O)[C@@H](NC(=O)c2cccc(NC=O)c2O)[C@@H](C)OC1=O`, the growth was 53.6% (inactive).

With `Cn1cc(-c2csc(-c3cn(CCN4CCOCC4)c4ccccc34)n2)c2cccnc21`, the growth was 61.8% (inactive).

As to `CC1=C(O)[C@@](C)(CCCCC[C@H](C)CCCCc2ccc(O)cc2)OOC1=O`, the growth was -11.1% (active).

For `O=C(Nc1ccc(Cl)cc1)Nc1nccs1`, the growth was 33.6% (inactive).

In the case of `COC(=O)[C@@]1(O)C[C@H]2O[C@]1(C)n1c3ccccc3c3c4c(c5c6ccccc6n2c5c31)C(=O)NC4`, the growth is -30.4% (active).

Regarding `CC(=O)O[C@H]1CC[C@H]2[C@@H]3CC=C4c5nc(-c6ccccc6)sc5CC[C@]4(C)[C@H]3CC[C@]12C`, the growth was 97.2% (inactive).

For the compound `CC[C@H](NC(=O)[C@H]1CCCCN1C)C(=O)N(C)[C@H](C[C@@H](OC(C)=O)c1nc(C(=O)N[C@@H](Cc2ccccc2)C[C@H](C)C(=O)O)cs1)C(C)C`, the growth was 25.3% (inactive).

For `C[CH2][Sn]([Cl])([Cl])[CH2]C.Oc1ccccc1C=NCCN=Cc1ccccc1O`, the growth is 98.9% (inactive).

Consider `CC(=O)O[C@H](C[C@H](C(C)C)N(C)C(=O)[C@@H](NC(=O)[C@H]1CCCCN1C)C(C)C)c1nc(C(=O)NC2CCC(C(=O)O)CC2)cs1` (stereo not given in full), for which the growth is 52.9% (inactive).
